Bioassay records from PubChem.
Rows were chosen to be rich in hits. Some 4.9% of all compounds tested hit in one or more screens of this group.
Beta cell apopt = blocks beta cell apoptosis. INS-1E cytokine-induced death, ATP luminescence, 48 h; percent of positive-control rescue, neutral wells zero. protection from apoptosis, % (no concentration beside the values). actives 0.8% (n = 300,000). AID 435005;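 active = Every replicate reaches about 75%, or at least half do and their mean reaches it too, limit read from the data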;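 note: 0% = cytokine-treated negative control wells and 100% = positive control rescue; higher means more ATP so stronger rescue from cytokine killing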
Calb FLC = affects C. albicans growth with fluconazole | actives 0.57% (n = 300,000) | growth inhibition, % (concentration not given with the values) | C. albicans CaCi-2 (fluconazole-resistant clinical isolate) + fluconazole, Alamar Blue growth, 48 h | AID 1979;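 active = growth inhibition above about 58% in most replicates, limit read from the data, passing the limit was not always enough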;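 note: all wells also contain fluconazole at 8 µg/ml as a sub-toxic cotreatment; 0% = median of DMSO wells and 100% = median of geldanamycin control wells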
PP5 primary = blocks human protein phosphatase 5 activity; purified PP5c, OMFP substrate fluorescence; inhibition, % at 6.7 µM; AID 1987; P53041; actives 0.18% (n = 320,000);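 active = inhibition above the campaign's mean inhibition across all tested compounds plus 3 SD, cut at about 9.5% in these data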;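 note: 0% = DMSO only and 100% = 100 µM cantharidin control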
Mdm2-MdmX inh = disrupts the human Mdm2-MdmX interaction; O15151+Q00987; AID 485346; inhibition, % at 8 µM; SaOS-2 split-luciferase Mdm2/MdmX complementation, luminescence; actives 3% (n = 330,000);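 active = inhibition of at least 50% at 8 µM in the primary screen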
PP1 inh = counter-screen for PP5 inhibitors: inhibitors of human PP1-alpha; P62136; purified PP1alpha, OMFP fluorescence; inhibition, % at 6.7 µM; actives 0.9% (n = 320,000); AID 2235;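 active = inhibition above the mean inhibition of all tested compounds plus 3 SD, computed separately for each screening campaign, cut at about 15% in these data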
Target sequence (P62136 whole entry, looked up): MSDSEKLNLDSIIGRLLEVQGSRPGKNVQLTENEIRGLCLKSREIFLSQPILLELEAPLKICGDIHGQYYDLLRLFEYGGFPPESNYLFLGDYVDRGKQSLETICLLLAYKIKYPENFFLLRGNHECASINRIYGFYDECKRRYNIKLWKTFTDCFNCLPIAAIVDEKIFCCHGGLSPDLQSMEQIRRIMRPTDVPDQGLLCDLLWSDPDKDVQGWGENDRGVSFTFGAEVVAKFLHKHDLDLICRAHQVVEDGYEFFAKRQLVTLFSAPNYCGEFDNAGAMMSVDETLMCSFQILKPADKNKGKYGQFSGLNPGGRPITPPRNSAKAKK
CSC inhib = blocks cancer stem cells. inhibition, % at 7.5 µM. cancer stem cell-like cells viability, luminescence. actives 1.1% (n = 300,000); in the data active = inhibition above about 75%; tested in HMLE shEcad cells
PP1 confirm = confirmation of human PP1 phosphatase inhibitors; shares compounds with PP1 inh; purified PP1alpha, OMFP substrate fluorescence; inhibition, % at 6.7 µM; actives 52% (n = 1,900); AID 2358;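 active = mean PP1 inhibition above a set limit taken from the earlier primary screen, cut at about 15% in these data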
PP5 inh counter = PP5 phosphatase inhibition, counter-screen for PP1 inhibitors. purified PP5c, OMFP fluorescence. shares compounds with PP1 inh. actives 4% (n = 1,900). inhibition, % at 6.7 µM;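 active = mean PP5 inhibition over triplicate wells above about 9.5% taken from the earlier PP1 screen, limit read from the data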
An asterisk follows results filed as active.

Screening O=C(Cc1cc(=O)[nH][nH]1)N/N=C/C=C/c1ccccc1 returned Beta cell apopt -5, Calb FLC inconclusive, PP5 primary -2, Mdm2-MdmX inh -10, PP1 inh 19*, CSC inhib 24, PP1 confirm 9 and PP5 inh counter 1.
For OCCSc1nc(-c2ccccc2)nc2ccc(F)cc12 the results were Beta cell apopt 0, Calb FLC -6, PP5 primary 2, Mdm2-MdmX inh -2, PP1 inh 2 and CSC inhib 13.
For COc1ccc(OCCCC(=O)Nc2nc(-c3ccccn3)cs2)cc1 the results were Beta cell apopt 6, Calb FLC 4, PP5 primary 6, Mdm2-MdmX inh 29, PP1 inh 43*, CSC inhib 20, PP1 confirm 50* and PP5 inh counter 3.
For C=CCN(C(=O)CC(NC(C)=O)c1ccccc1)c1nc(-c2ccc(S(C)(=O)=O)cc2)cs1 (stereo not drawn) the results were Beta cell apopt 12, Calb FLC -1, PP5 primary 3, Mdm2-MdmX inh -43, PP1 inh 1 and CSC inhib -4.
Screening O=C(Nc1ccccc1Br)C(=O)N1CCCC1 returned Beta cell apopt 2, Calb FLC -11, PP5 primary -2, Mdm2-MdmX inh -23 and PP1 inh -3.
C#CCOCCOCCOCCNc1nc(N2CCN(C(=O)CCCCCCCCCCNC(=O)[C@H](CO)n3cc(CCCSC)nn3)CC2)nc(N2CCN(C(=O)CCCCCCCCCCNC(=O)[C@H](CCCN=C(N)N)n3cc(C[C@@H](C)CC)nn3)CC2)n1 was read as Beta cell apopt 67, PP5 primary 7, Mdm2-MdmX inh -2, PP1 inh 46*, CSC inhib 64, PP1 confirm 30* and PP5 inh counter 1.
`O=C(CNc1cccc(C(F)(F)F)c1)N/N=C/c1ccccc1C(=O)O` gave Beta cell apopt -6, Calb FLC -18, PP5 primary 1, Mdm2-MdmX inh -4, PP1 inh -2 and CSC inhib -3.
`Cc1cc(N)ccc1-n1c(C)ccc1C` gave Beta cell apopt -7, Calb FLC -11, PP5 primary 0, Mdm2-MdmX inh 1 and PP1 inh 2.
Screening CCOc1ccccc1N1CC(C(=O)Nc2cc(Cl)ccc2C)CC1=O (stereo not drawn) returned Beta cell apopt -1, Calb FLC -9, PP5 primary 2, Mdm2-MdmX inh 9, PP1 inh 1 and CSC inhib -10.
Screening Cc1ccc(-n2nc(-c3ccco3)cc2C(=O)O)cc1 returned Beta cell apopt -2, Calb FLC 1, PP5 primary -2, Mdm2-MdmX inh 0, PP1 inh 20*, CSC inhib 7, PP1 confirm 17* and PP5 inh counter -10.
`COc1ccc(-n2c3c(cc(C(=O)NNc4ccccc4C)c2=O)C(=O)CC(C)(C)C3)cc1` gave Beta cell apopt 1, Calb FLC -7, PP5 primary 1, Mdm2-MdmX inh 32, PP1 inh 18*, CSC inhib -12, PP1 confirm 1 and PP5 inh counter -3.
`CCOC(=O)c1c(NC(=O)CC2SC(N)=NC2=O)sc2c1CCCC2` (stereo not drawn) gave Beta cell apopt -1, Calb FLC 21, PP5 primary 2, Mdm2-MdmX inh 25, PP1 inh -2 and CSC inhib -6.
For Cc1ccc(S(=O)(=O)Nc2ccc3c(c2)c2c(n3S(=O)(=O)c3ccc(C)cc3)CCCC2=O)cc1 the results were Beta cell apopt -1, Calb FLC 9, PP5 primary 2, Mdm2-MdmX inh 37, PP1 inh -2 and CSC inhib 12.
O=C(O)CCC(=O)N1CCc2cc(S(=O)(=O)N(CCc3ccccc3)Cc3ccccc3)ccc21 was read as Beta cell apopt -2, Calb FLC 2, PP5 primary 4, Mdm2-MdmX inh 3, PP1 inh 20*, CSC inhib 1, PP1 confirm 15* and PP5 inh counter -4.
Screening C/C(=N\Nc1ccc2nncn2n1)c1ccc(Cl)s1 returned Beta cell apopt 3, Calb FLC 2, PP5 primary 0, Mdm2-MdmX inh -5, PP1 inh -3 and CSC inhib -10.
